MCF10A rereplic = inducers of DNA re-replication in MCF 10A breast cells | MCF 10A DNA re-replication, Hoechst nuclear intensity, 48 h | Potency, µM (titrated, usually from 46.1 µM), for inactives: at the highest dose activity, positive = re-replication, usual class: activators | 350,000 compounds, 2.9% hits; note: % of control where 0% means no effect; nearly all actives have a fitted effect of over 50% in size
KB-3-1 cytotox = kills parental KB-3-1 adenocarcinoma cells. KB-3-1 viability, CellTiter-Glo ATP luminescence, 72 h. Potency, µM (highest dose often 46.1 µM), actives largely listed as cytotoxic. AID 1347075. 400,000 compounds, 1.4% hits; note: % is set by controls: 0 for no effect and ±100 for the full control effect; nearly all actives have a fitted effect of over 60% in size
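Using CellTiter-Glo luminescence, growth of non-resistant KB-3-1 adenocarcinoma cells is assessed 72 h after pin-tool compound addition at 37 °C. Normalized responses across the concentration series yield fitted curves.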
SW480 rerep = inducers of DNA re-replication in SW480 colon cancer cells | SW480 DNA re-replication, Hoechst DNA content imaging, 48 h | Potency, µM (highest dose often 46.1 µM), for inactives: top-dose re-replication activation, actives largely listed as activators | 340,000 compounds, 1.8% hits | AID 624297; note: % of control where 0% means no effect; nearly all actives have a fitted effect of over 55% in size
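First, 250 cells per well were seeded. Next, compound or vehicle (23 nL) was pinned in, plates sat 48 hr at 37 C. Finally Hoechst was added for 40 min before fluorescence scanning.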
KB-V1 MDR tox = KB-V1 MDR subline cytotoxicity; KB-V1 MDR cells viability, CellTiter-Glo, 72 h; Potency, µM (doses to about 46.1 µM), most hits filed as cytotoxic; 400,000 compounds, 3.4% hits; AID 1347076; note: % is set by controls: 0 for no effect and ±100 for the full control effect; nearly all actives have a fitted effect of over 60% in size
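Drug-selected KB-V1 cells, grown in DMEM lacking phenol red with 10% FBS, receive compound titrations; after three days at 37 degrees C, surviving cell ATP is quantified by CellTiter-Glo luminescence and responses normalized and curve-fitted.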
HT1080NT lethal = kills 2HG-producing HT-1080-NT fibrosarcoma cells; HT-1080-NT fibrosarcoma viability, CellTiter-Glo ATP luminescence, 48 h; Potency, µM (doses to about 46.1 µM), for inactives: top-dose activity, negative = less viability, usual class: cytotoxic; 360,000 compounds, 1.6% hits; AID 686970;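 note: NT is the 2HG producing partner of a matched IDH1 knockdown line; 0% = DMSO-treated cells and -100% = media-only wells without cells; nearly all actives have a fitted effect of over 55% in size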
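Read-out is CellTiter-Glo luminescence after 10 minutes at room temperature, following 48 hours' compound treatment of HT-1080-NT cells (750 cells/well, RPMI, 5% FBS, 37 degrees C).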
HT1080 IDH1KD tx = toxicity to HT-1080 IDH1 knockdown cells (counter line) | AID 686971 | HT-1080 IDH1 knockdown viability, ATP luminescence, 48 h | 360,000 compounds, 2% hits | Potency, µM (highest dose often 46.1 µM), for the others: at the highest dose activity, negative = toxicity, most hits filed as cytotoxic;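 note: 0% = DMSO wells and -100% = cell-free medium wells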
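In this qHTS, HT-1080 cells depleted of IDH1 are exposed for 48 h at 37 °C to compound titrations. Toxicity is scored from CellTiter-Glo luminescence, with DMSO as full viability and medium alone as none.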
Starred values were filed as active, the others as inactive; [ ] = another dose, or the depositor's remark. This is a sample that favours compounds with a hit; in the whole collection about 8% have one here. Calls come from the whole dose curve; as a rule, active = well fitted curve in the direction sought with a large enough effect; inconclusive = small, poorly fitted or top-dose-only effect, or another doubt; inactive = no such curve, though single readings can be large; an effect the other way counts as inactive or inconclusive. Potency is the fitted concentration of half-maximal effect.

Screening C[C@]12CC[C@@H]3c4ccc(O)cc4CC[C@H]3[C@@H]1CC[C@@H]2OC(=O)CCC(=O)O returned MCF10A rereplic 19.0%, KB-3-1 cytotox inactive, SW480 rerep -5.7%, KB-V1 MDR tox inconclusive, HT1080NT lethal -34.0% and HT1080 IDH1KD tx -8.4%.
COc1cccc(CNc2ccc(N3CCC(C)CC3)cc2)c1OC was read as MCF10A rereplic 7.5%, KB-3-1 cytotox 20.6µM*, SW480 rerep 8.4%, KB-V1 MDR tox 20.6µM*, HT1080NT lethal -26.1% and HT1080 IDH1KD tx inconclusive.
`CCOc1ccc(C(=O)Cc2cc(OC)c(OC)cc2[N+](=O)[O-])cc1` gave MCF10A rereplic 4.61µM*, KB-3-1 cytotox inactive, SW480 rerep 5.8µM*, KB-V1 MDR tox inactive, HT1080NT lethal 3.8% and HT1080 IDH1KD tx -4.9%.
`COc1ccc(C(=O)Nc2nccs2)cc1[N+](=O)[O-]` gave MCF10A rereplic -2.5%, KB-3-1 cytotox inactive, SW480 rerep 13.1%, KB-V1 MDR tox inactive, HT1080NT lethal 20.1% and HT1080 IDH1KD tx 0.4%.
Screening CCOc1ccc(C2C(C#N)=C(N)Oc3cc(C)n(Cc4ccco4)c(=O)c32)cc1OC (configuration not stated) returned MCF10A rereplic -3.1%, KB-3-1 cytotox inactive, SW480 rerep -2.4%[9.22 µM], KB-V1 MDR tox inactive, HT1080NT lethal -7.6% and HT1080 IDH1KD tx -1.2%.
O=C(CCl)Nc1cc(-c2ccccc2)nn1-c1ccccc1 was read as MCF10A rereplic inconclusive, KB-3-1 cytotox inconclusive, SW480 rerep inconclusive, KB-V1 MDR tox 7.31µM*, HT1080NT lethal 5.01µM* and HT1080 IDH1KD tx 1.58µM*.
`COc1ccc(NC(=O)C(NC(=O)OC(C)(C)C)C(C)OCc2ccccc2)cc1` (configuration not stated) gave MCF10A rereplic 6.2%, KB-3-1 cytotox inactive, SW480 rerep -1.2%, KB-V1 MDR tox 4.11µM*, HT1080NT lethal -28.2% and HT1080 IDH1KD tx inconclusive.
Screening CC1C(c2ccccc2)=[N+]([O-])C2(CCCCC2)N1O (configuration not stated) returned MCF10A rereplic inconclusive, KB-3-1 cytotox inactive, SW480 rerep 3.4%, KB-V1 MDR tox inactive, HT1080NT lethal 15.3% and HT1080 IDH1KD tx 12.2%.
Screening CCOc1ccc(NC(=O)CN(c2ccc([N+](=O)[O-])cc2)S(=O)(=O)c2ccccc2)cc1 returned MCF10A rereplic 3.3%, KB-3-1 cytotox inactive, SW480 rerep -51.3%, KB-V1 MDR tox 7.31µM*, HT1080NT lethal inconclusive and HT1080 IDH1KD tx 8.2µM*.
COc1ccc(-c2ccc(-c3noc(C)n3)c(OC)n2)cc1 was read as MCF10A rereplic -8.3%, KB-3-1 cytotox inactive, SW480 rerep -15.2%, KB-V1 MDR tox inactive, HT1080NT lethal inconclusive and HT1080 IDH1KD tx -6.8%.
Screening Cc1ccc(Cn2c(C(=O)NCCCN3CCOCC3)cc3sccc32)cc1 returned MCF10A rereplic -1.3%, KB-3-1 cytotox inactive, SW480 rerep -6.8%, KB-V1 MDR tox 4.61µM*, HT1080NT lethal 15.8µM* and HT1080 IDH1KD tx inconclusive.
For O=C1C2C3C=CC([C@@H]2C(=O)N1c1nccs1)C31CC1 (some centres not stated) the results were MCF10A rereplic -6.7%, KB-3-1 cytotox inactive, SW480 rerep 3.7%, KB-V1 MDR tox inactive, HT1080NT lethal 2.6% and HT1080 IDH1KD tx 9.1%.
Screening O=S(=O)(c1ccc(Cl)cc1)c1ccccn1 returned MCF10A rereplic 24.8%, KB-3-1 cytotox inactive, SW480 rerep -2.7%, KB-V1 MDR tox inactive, HT1080NT lethal -2.4% and HT1080 IDH1KD tx 6.8%.
Screening COc1ccc(N2CCN(c3oc(-c4ccc(OC)c(OC)c4)nc3C#N)CC2)cc1 returned MCF10A rereplic -35.2%, KB-3-1 cytotox inactive, SW480 rerep 0.1%, KB-V1 MDR tox inactive, HT1080NT lethal 7.5% and HT1080 IDH1KD tx 2.5%.
Cc1ccc(C)c(N2CCN(C3CCCCC3NS(=O)(=O)c3ccccc3)CC2)c1 (configuration not stated) was read as MCF10A rereplic inconclusive, KB-3-1 cytotox 16.4µM*, SW480 rerep 26.7%, KB-V1 MDR tox inactive, HT1080NT lethal 8.8% and HT1080 IDH1KD tx 0.4%.
For CCOC(=O)c1c(NC(=O)CSc2nc3cc(Cl)ccc3s2)sc(C(C)=O)c1C the results were MCF10A rereplic 1.5% and SW480 rerep -4.1%.
`CCSc1c(-c2ccccc2)nc2c(C)cccc2c1C(=O)O` gave MCF10A rereplic 1.0%, KB-3-1 cytotox inactive, SW480 rerep 0.9%, KB-V1 MDR tox inactive, HT1080NT lethal 7.3% and HT1080 IDH1KD tx 11.8%.
For CCCCNC(=O)COC(=O)c1ccc(SC)cc1OC the results were MCF10A rereplic -0.6%, KB-3-1 cytotox inactive, SW480 rerep -11.9%, KB-V1 MDR tox inactive, HT1080NT lethal -1.0% and HT1080 IDH1KD tx 9.4%.
Screening C=CCn1c(C)cc(C(=O)CSc2nnc(NCc3ccccc3)s2)c1C returned MCF10A rereplic 3.66µM*, KB-3-1 cytotox 13µM*, SW480 rerep inconclusive, KB-V1 MDR tox 10.3µM*, HT1080NT lethal inconclusive and HT1080 IDH1KD tx inconclusive.
Screening O=C(CCCCCn1c(=S)[nH]c2cc3c(cc2c1=O)OCO3)N1CCN(Cc2ccccc2)CC1 returned MCF10A rereplic 20.6µM*, KB-3-1 cytotox inactive, SW480 rerep inconclusive, KB-V1 MDR tox inactive, HT1080NT lethal -14.2% and HT1080 IDH1KD tx -25.4%.
For Cc1ccc(S(=O)(=O)N2CCN(C(=O)[C@H](Cc3ccccc3)NC(=O)c3ccco3)CC2)cc1C the results were MCF10A rereplic 1.5%, KB-3-1 cytotox inactive, SW480 rerep 0.4%, KB-V1 MDR tox 11.6µM*, HT1080NT lethal -2.6% and HT1080 IDH1KD tx -13.5%.
OC(CNCc1ccccc1F)COc1cccc2ccccc12 (configuration not stated) was read as MCF10A rereplic inconclusive, KB-3-1 cytotox inactive, SW480 rerep 20.6µM*, KB-V1 MDR tox inactive, HT1080NT lethal inconclusive and HT1080 IDH1KD tx 14.6µM*.
For CCOC(=O)c1c(C)oc2c1c(C=NCCO)c(O)c1ccccc12 the results were MCF10A rereplic inconclusive, KB-3-1 cytotox inactive, SW480 rerep 10.8%, KB-V1 MDR tox inactive, HT1080NT lethal inconclusive and HT1080 IDH1KD tx 23.1µM*.
`CC(C(=O)NC1CCCC1)N1CCN(Cc2ccccc2)CC1` (configuration not stated) gave MCF10A rereplic 0.1%, KB-3-1 cytotox inactive, SW480 rerep 0.1%, KB-V1 MDR tox inactive, HT1080NT lethal 16.5% and HT1080 IDH1KD tx 5.3%.
For C=C(C)c1cccc(C(C)(C)NC(=O)Nc2ccccc2OCC)c1 the results were MCF10A rereplic inconclusive, KB-3-1 cytotox inactive, SW480 rerep 0.2%, KB-V1 MDR tox inactive, HT1080NT lethal -8.3% and HT1080 IDH1KD tx -15.6%.
